{"source": "paper PMC11062922", "about": "(Nature Chemical Biology, 2023)", "test_system": "PRKD3", "settings": "read-out: apparent Kd, n = 1", "note": "Like-named read-outs stand apart in the source and are kept apart here.", "data": [{"substance": "Lestaurtinib", "values": [{"measurement": "potency estimated from few doses", "setting": "compound concentrations:100 nM and 1000 nM (sheet 'Lestaurtinib' of Supplementary Table 1),run:Lestaurtinib_02438_R1,Plate:MR008", "result": 84.2, "unit": "nM"}, {"measurement": "potency estimated from few doses", "setting": "compound concentrations:100 nM and 1000 nM (sheet 'Lestaurtinib' of Supplementary Table 1),run:Lestaurtinib_02438_R2,Plate:MR008", "result": 51.6, "unit": "nM"}, {"measurement": "potency estimated from few doses", "setting": "compound concentrations:100 nM and 1000 nM (sheet 'Lestaurtinib' of Supplementary Table 1),run:Lestaurtinib_02438_R3,Plate:MR008", "result": 82.5, "unit": "nM"}, {"measurement": "potency estimated from few doses", "setting": "compound concentrations:100 nM and 1000 nM (sheet 'Lestaurtinib' of Supplementary Table 1),run:Lestaurtinib_02443_R1,Plate:MR009", "result": 91.7, "unit": "nM"}, {"measurement": "potency estimated from few doses", "setting": "compound concentrations:100 nM and 1000 nM (sheet 'Lestaurtinib' of Supplementary Table 1),run:Lestaurtinib_02473_R1,Plate:MR010", "result": 77.7, "unit": "nM"}, {"measurement": "potency estimated from few doses", "setting": "compound concentrations:100 nM and 1000 nM (sheet 'Lestaurtinib' of Supplementary Table 1),run:Lestaurtinib_02473_R3,Plate:MR010", "result": 79.7, "unit": "nM"}, {"measurement": "potency estimated from few doses", "setting": "compound concentrations:100 nM and 1000 nM (sheet 'Lestaurtinib' of Supplementary Table 1),run:Lestaurtinib_02482_R1,Plate:MR011", "result": 95.2, "unit": "nM"}, {"measurement": "potency estimated from few doses", "setting": "compound concentrations:100 nM and 1000 nM (sheet 'Lestaurtinib' of Supplementary Table 1),run:Lestaurtinib_02482_R3,Plate:MR011", "result": 132, "unit": "nM"}, {"measurement": "potency estimated from few doses", "setting": "compound concentrations:100 nM and 1000 nM (sheet 'Lestaurtinib' of Supplementary Table 1),run:Lestaurtinib_02487_R1,Plate:MR012", "result": 90.9, "unit": "nM"}, {"measurement": "potency estimated from few doses", "setting": "compound concentrations:100 nM and 1000 nM (sheet 'Lestaurtinib' of Supplementary Table 1),run:Lestaurtinib_02487_R2,Plate:MR012", "result": 84.9, "unit": "nM"}, {"measurement": "potency estimated from few doses", "setting": "compound concentrations:100 nM and 1000 nM (sheet 'Lestaurtinib' of Supplementary Table 1),run:Lestaurtinib_02487_R3,Plate:MR012", "result": 94.1, "unit": "nM"}, {"measurement": "potency estimated from few doses", "setting": "compound concentrations:100 nM and 1000 nM (sheet 'Lestaurtinib' of Supplementary Table 1),run:Lestaurtinib_02496_R2,Plate:MR013", "result": 79, "unit": "nM"}, {"measurement": "potency estimated from few doses", "setting": "compound concentrations:100 nM and 1000 nM (sheet 'Lestaurtinib' of Supplementary Table 1),run:Lestaurtinib_02496_R3,Plate:MR013", "result": 79.4, "unit": "nM"}, {"measurement": "potency estimated from few doses", "setting": "compound concentrations:100 nM and 1000 nM (sheet 'Lestaurtinib' of Supplementary Table 1),run:Lestaurtinib_02566_R2,Plate:MR014", "result": 57.7, "unit": "nM"}, {"measurement": "potency estimated from few doses", "setting": "compound concentrations:100 nM and 1000 nM (sheet 'Lestaurtinib' of Supplementary Table 1),run:Lestaurtinib_02566_R3,Plate:MR014", "result": 52.9, "unit": "nM"}, {"measurement": "potency estimated from few doses", "setting": "compound concentrations:100 nM and 1000 nM (sheet 'Lestaurtinib' of Supplementary Table 1),run:Lestaurtinib_02572_R1,Plate:MR015", "result": 45.9, "unit": "nM"}, {"measurement": "potency estimated from few doses", "setting": "compound concentrations:100 nM and 1000 nM (sheet 'Lestaurtinib' of Supplementary Table 1),run:Lestaurtinib_02577_R1,Plate:MR016", "result": 100, "unit": "nM"}, {"measurement": "potency estimated from few doses", "setting": "compound concentrations:100 nM and 1000 nM (sheet 'Lestaurtinib' of Supplementary Table 1),run:Lestaurtinib_02577_R2,Plate:MR016", "result": 87.6, "unit": "nM"}, {"measurement": "potency estimated from few doses", "setting": "compound concentrations:100 nM and 1000 nM (sheet 'Lestaurtinib' of Supplementary Table 1),run:Lestaurtinib_02577_R3,Plate:MR016", "result": 59.2, "unit": "nM"}, {"measurement": "potency estimated from few doses", "setting": "compound concentrations:100 nM and 1000 nM (sheet 'Lestaurtinib' of Supplementary Table 1),run:Lestaurtinib_02584_R1,Plate:MR017", "result": 95.1, "unit": "nM"}, {"measurement": "potency estimated from few doses", "setting": "compound concentrations:100 nM and 1000 nM (sheet 'Lestaurtinib' of Supplementary Table 1),run:Lestaurtinib_02584_R2,Plate:MR017", "result": 100, "unit": "nM"}, {"measurement": "potency estimated from few doses", "setting": "compound concentrations:100 nM and 1000 nM (sheet 'Lestaurtinib' of Supplementary Table 1),run:Lestaurtinib_02584_R3,Plate:MR017", "result": 113, "unit": "nM"}, {"measurement": "potency estimated from few doses", "setting": "compound concentrations:100 nM and 1000 nM (sheet 'Lestaurtinib' of Supplementary Table 1),run:Lestaurtinib_02601_R2,Plate:MR018", "result": 71.2, "unit": "nM"}, {"measurement": "potency estimated from few doses", "setting": "compound concentrations:100 nM and 1000 nM (sheet 'Lestaurtinib' of Supplementary Table 1),run:Lestaurtinib_02601_R3,Plate:MR018", "result": 77.1, "unit": "nM"}, {"measurement": "potency estimated from few doses", "setting": "compound concentrations:100 nM and 1000 nM (sheet 'Lestaurtinib' of Supplementary Table 1),run:Lestaurtinib_02606_R1,Plate:MR019", "result": 69.4, "unit": "nM"}, {"measurement": "potency estimated from few doses", "setting": "compound concentrations:100 nM and 1000 nM (sheet 'Lestaurtinib' of Supplementary Table 1),run:Lestaurtinib_02606_R2,Plate:MR019", "result": 130, "unit": "nM"}, {"measurement": "potency estimated from few doses", "setting": "compound concentrations:100 nM and 1000 nM (sheet 'Lestaurtinib' of Supplementary Table 1),run:Lestaurtinib_02606_R3,Plate:MR019", "result": 130, "unit": "nM"}, {"measurement": "potency estimated from few doses", "setting": "compound concentrations:100 nM and 1000 nM (sheet 'Lestaurtinib' of Supplementary Table 1),run:Lestaurtinib_02624_R1,Plate:MR020", "result": 67.4, "unit": "nM"}, {"measurement": "potency estimated from few doses", "setting": "compound concentrations:100 nM and 1000 nM (sheet 'Lestaurtinib' of Supplementary Table 1),run:Lestaurtinib_02624_R2,Plate:MR020", "result": 90.4, "unit": "nM"}, {"measurement": "potency estimated from few doses", "setting": "compound concentrations:100 nM and 1000 nM (sheet 'Lestaurtinib' of Supplementary Table 1),run:Lestaurtinib_02624_R3,Plate:MR020", "result": 79.8, "unit": "nM"}, {"measurement": "potency estimated from few doses", "setting": "compound concentrations:100 nM and 1000 nM (sheet 'Lestaurtinib' of Supplementary Table 1),run:Lestaurtinib_02724_R1,Plate:MR021", "result": 56.1, "unit": "nM"}, {"measurement": "potency estimated from few doses", "setting": "compound concentrations:100 nM and 1000 nM (sheet 'Lestaurtinib' of Supplementary Table 1),run:Lestaurtinib_02724_R2,Plate:MR021", "result": 71.1, "unit": "nM"}, {"measurement": "potency estimated from few doses", "setting": "compound concentrations:100 nM and 1000 nM (sheet 'Lestaurtinib' of Supplementary Table 1),run:Lestaurtinib_02724_R3,Plate:MR021", "result": 59.7, "unit": "nM"}, {"measurement": "potency estimated from few doses", "setting": "compound concentrations:100 nM and 1000 nM (sheet 'Lestaurtinib' of Supplementary Table 1),run:Lestaurtinib_02741_R1,Plate:MR023", "result": 88.2, "unit": "nM"}, {"measurement": "potency estimated from few doses", "setting": "compound concentrations:100 nM and 1000 nM (sheet 'Lestaurtinib' of Supplementary Table 1),run:Lestaurtinib_02741_R2,Plate:MR023", "result": 56.3, "unit": "nM"}, {"measurement": "potency estimated from few doses", "setting": "compound concentrations:100 nM and 1000 nM (sheet 'Lestaurtinib' of Supplementary Table 1),run:Lestaurtinib_02741_R3,Plate:MR023", "result": 88.4, "unit": "nM"}, {"measurement": "potency estimated from few doses", "setting": "compound concentrations:100 nM and 1000 nM (sheet 'Lestaurtinib' of Supplementary Table 1),run:Lestaurtinib_02748_R1,Plate:MR024", "result": 86, "unit": "nM"}, {"measurement": "potency estimated from few doses", "setting": "compound concentrations:100 nM and 1000 nM (sheet 'Lestaurtinib' of Supplementary Table 1),run:Lestaurtinib_02748_R3,Plate:MR024", "result": 98, "unit": "nM"}, {"measurement": "potency estimated from few doses", "setting": "compound concentrations:100 nM and 1000 nM (sheet 'Lestaurtinib' of Supplementary Table 1),run:Lestaurtinib_02752_R1,Plate:MR025", "result": 92.9, "unit": "nM"}, {"measurement": "potency estimated from few doses", "setting": "compound concentrations:100 nM and 1000 nM (sheet 'Lestaurtinib' of Supplementary Table 1),run:Lestaurtinib_02752_R3,Plate:MR025", "result": 99.3, "unit": "nM"}, {"measurement": "potency estimated from few doses", "setting": "compound concentrations:100 nM and 1000 nM (sheet 'Lestaurtinib' of Supplementary Table 1),run:Lestaurtinib_02765_R3,Plate:MR026", "result": 82.4, "unit": "nM"}, {"measurement": "potency estimated from few doses", "setting": "compound concentrations:100 nM and 1000 nM (sheet 'Lestaurtinib' of Supplementary Table 1),run:Lestaurtinib_02766_R1,Plate:MR027", "result": 99.2, "unit": "nM"}]}]}
